About 83,000 compounds went through this panel and 20% of them were active in at least one assay; those are over-represented in the sample as a whole.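 How to read the values: 0–100, growth inhibition (40 = 60% inhibited); 0, no net growth; -100 to 0, cell death (-40 = 40% of starting cells died; -100 = all dead).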 A number with no mark means an inactive call. Activity calls are given as the source filed them. The calls were made as follows: active = growth percent below 10; inactive = the rest.
How the values were obtained:
Assay in all cases: NCI-60 one-dose screen, 48 h (100 = growth as untreated, 0 = no growth, -100 = all killed)
SR leukemia = conditions: 10 µM unless noted
RPMI-8226 leukemia = conditions: 10 µM unless noted
OVCAR-8 ovarian = conditions: 10 µM unless noted
OVCAR-5 ovarian = conditions: 10 µM unless noted
OVCAR-4 ovarian = conditions: 10 µM unless noted
SK-OV-3 ovarian = conditions: 10 µM unless noted
IGROV1 ovarian = conditions: 10 µM unless noted
OVCAR-3 ovarian = conditions: 10 µM unless noted
NCI/ADR-RES ovarian = conditions: 10 µM unless noted
T-47D breast = conditions: 10 µM unless noted
BT-549 breast = conditions: 10 µM unless noted
MDA-MB-435 melanoma = conditions: 10 µM unless noted
SW-620 colon = conditions: 10 µM unless noted
MCF7 breast = conditions: 10 µM unless noted
HCT-116 colon = conditions: 10 µM unless noted
HCC-2998 colon = conditions: 10 µM
KM12 colon = conditions: 10 µM unless noted

SMILES | growth (SR leukemia) | growth (RPMI-8226 leukemia) | growth (OVCAR-8 ovarian) | growth (OVCAR-5 ovarian) | growth (OVCAR-4 ovarian) | growth (SK-OV-3 ovarian) | growth (IGROV1 ovarian) | growth (OVCAR-3 ovarian) | growth (NCI/ADR-RES ovarian) | growth (T-47D breast) | growth (BT-549 breast) | growth (MDA-MB-435 melanoma) | growth (SW-620 colon) | growth (MCF7 breast) | growth (HCT-116 colon) | growth (HCC-2998 colon) | growth (KM12 colon)
Nc1c2c(c(O)c3c1=C(CO)C=N3)=NCCS2 | 3% (active) | -30.8% (active) | -46.4% (active) | -70.5% (active) | -95.3% (active) | -90.9% (active) | -64.3% (active) | -62.3% (active) | -24.8% (active) | -42.5% (active) | -95.9% (active) | -82% (active) | -76% (active) | -50.8% (active) | -90.7% (active) | -94.2% (active) | -70.4% (active)
C=C1C[C@H](O)[C@H](Br)C(C)(C)[C@@]12CCC(C)=C(Cl)C2 | 5.02% (active) | -18.2% (active) | 29% | 43.3% | 27.3% | 12.1% | 40.1% | 35.2% | 22.1% | 28.7% | 26.4% | 9.73% (active) | 29.8% | 16.3% | 9.9% (active) | 42.3% | 13.7%
Cc1cc(N2CCCC2)nc(N(CCCNc2ccnc3cc(Cl)ccc23)Cc2ccc3c(c2)OCO3)n1 | -36% (active) | -31.2% (active) | -2.12% (active) | -3.2% (active) | 13.5% | 53.5% | -7.14% (active) | -32.8% (active) | 1.74% (active) | -18.4% (active) | -14.1% (active) | -71.9% (active) | -27% (active) | -12.8% (active) | -22.9% (active) | -52.4% (active) | 19.1%
C/C(=N\NC(=O)Cn1c(-c2ccc(S(C)(=O)=O)cc2)nc2ccccc21)c1ccc(Cl)cc1 | 87.9% | 87.1% | 80.9% | 106% | 100% | 94.9% | 92.6% | 96.6% | 103% | 81.3% | 85% | 97.4% | 101% | 82.9% | 83.1% | 106% | 95.6%
Cc1cc(C(=O)Nc2cc(Oc3ccc4nc(NC(=O)C5CC5)cn4n3)ccc2C)n(C)n1 | 29.5% | 48.6% | 30.2% | 11.6% | 49% | 17.9% | 12% | 52.8% | 60.2% | 53.4% | 30.1% | 34.3% | 15.2% | 33.7% | 6.14% (active) | 2.16% (active) | 12.2%
Cc1ccc(NC(=O)c2ccc(CN3CCN(C)CC3)cc2)cc1Nc1nc(-c2cccnc2)cs1 | -3.75% (active) | 13.2% | 34.5% | 98.7% | 62.6% | 75.3% | 62.3% | 79.6% | 55.7% | -9.37% (active) | 41.2% | 45.4% | 42.1% | 28.5% | 18.1% | 68.3% | 51.7%
Cc1cc([C@@H](C)Nc2ccccc2C(=O)O)c2nc(N3CCOCC3)cc(=O)n2c1 | 25% | 71.8% | 45.6% | 51.8% | 77.3% | -13.2% (active) | -4.69% (active) | 31.1% | 58.1% | -27.6% (active) | 22.3% | 58% | 35% | 16.4% | 23% | 60.1% | 57%
O=C(O)C1(Cc2cccc(Nc3nccs3)n2)CCC(Oc2cccc(Cl)c2F)CC1 (centres undefined) | 47.5% | 59.8% | 56.6% | 80.1% | 106% | 62.7% | 76.7% | 71.2% | 46.4% | 50.9% | 84.4% | 49.6% | 74.9% | 46.7% | 45% | 95.3% | 19.3%
CN1C/C=C\CCOc2cccc(c2)-c2ccnc(n2)Nc2cccc(c2)C1 | -29.1% (active) | -42.5% (active) | -22.4% (active) | 6.02% (active) | -28.5% (active) | -17.2% (active) | -44.9% (active) | 3.03% (active) | -29% (active) | -42.4% (active) | -69.4% (active) | -85.2% (active) | -5.5% (active) | -33% (active) | -50% (active) | -40% (active) | -53.3% (active)
COc1cc(-c2nc(C(=O)NCC(=O)O)nn2-c2ccc(Cl)cc2)cc(OC)c1OC | 106% | 99% | 102% | 105% | 105% | 98.7% | 105% | 107% | 105% | 99.5% | 106% | 108% | 108% | 96.3% | 103% | 100% | 96.3%
COc1cccc(NC(=O)Nc2ccc(Nc3ncnc4sc5c(c34)CCN(C(=O)CCl)C5)cc2)c1 | 77.8% | 93.3% | 84.4% | 103% | 126% | 93.8% | 82.6% | 104% | 102% | 86.6% | 99.1% | 109% | 102% | 87.3% | 93.5% | 115% | 98.1%
Nc1ncnc2c1c(-c1cccc(OCc3ccccc3)c1)cn2C1CC(CN2CCC2)C1 (centres undefined) | -17.7% (active) | -24% (active) | 34.9% | 36% | 57.4% | 40.2% | 22.4% | 58.8% | 35.4% | -38.2% (active) | 33% | -43.6% (active) | 3.94% (active) | -22% (active) | 9.54% (active) | 17% | 6.66% (active)
CCC1(/C=N/NC(N)=S)NC(=O)NC1=O (centres undefined) | 91.1% | 103% | 98.1% | 109% | 109% | 83.9% | 113% | 119% | 111% | 104% | 103% | 105% | 114% | 97.7% | 101% | 115% | 113%
COc1ccc(C(=O)N2c3ccccc3Sc3ccccc32)c(F)c1 | 23% | 18.6% | 32.3% | 62.1% | 49.2% | 38.3% | 54.8% | -7.19% (active) | 1.71% (active) | 40.2% | 22.7% | -37.6% (active) | 15% | 24.2% | 20.1% | 30.3% | 22.7%
NC1(c2ccc(-c3nc4ccn5c(=O)[nH]nc5c4cc3-c3ccccc3)cc2)CCC1 | -23.4% (active) | 24.7% | 51.9% | 60.5% | 63.2% | 3.19% (active) | 12.6% | 39.7% | 56.8% | -70.4% (active) | 17% | 27% | 55% | 12.2% | 23.3% | 33.6% | 26.9%
C/C(=C(/c1ccc(Cl)cc1)c1ccc(OCCN2CCCCCC2)cc1)c1ccccc1 | 18% | 70.2% | 89% | 69.6% | 73.5% | 113% | 74.1% | 89.6% | 90% | 71.1% | 84.4% | 92.6% | 54% | 76% | 50% | 93.8% | 30.7%
C=CCC(=O)N[C@H](/C=C/C(=O)O)Cc1ccc(-c2cc(Cl)cc(Cl)c2)cc1 | 82% | 96.6% | 92.7% | 92% | 98.6% | 87.3% | 114% | 108% | 107% | 81% | 92% | 103% | 104% | 92.7% | 82.5% | 101% | 98.5%

From PubChem BioAssay (NCI)
